Source: PubChem BioAssay (NCI)
The panel holds about 83,000 compounds, 20% with a hit somewhere; the sample as a whole holds those more often.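 Growth was measured after 48 h exposure to one concentration of compound in 96-well plates. Values under 10 count as active.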 A number with no mark means an inactive call. Active and inactive are the calls of the source.

System: HCT-116 colon
Assay: NCI-60 one-dose screen, 48 h (100 = growth as untreated, 0 = no growth, -100 = all killed)
Details: 10 µM unless noted
Protocol: Growth inhibition of the HCT-116 human tumor cell line is measured as a screen for anti-cancer activity. Cells are grown in 96 well plates and exposed to the test compound for 48 hours. Compounds are tested at a single concentration, which is 10^-5 M for most compounds. The reported endpoint is percent growth (GI% or GIPRCNT), where numbers from 0 - 100% represent growth inhibition, and numbers from -100% - 0 represent cell death. For example, a value of 40 represents 60% growth inhibition. A value of 0 means no net growth occurred over the course of the experiment. A value of -40 indicates 40% of cells at the beginning of the experiment died by the end of the experiment. A value of -100 means all cells are dead at the end of the experiment.
NCI-60 Human Tumor Cell Lines Screen was performed using the standard one-dose NCI protocol, which is described in more detail at https://dtp.cancer.gov/discovery_development/nci-60/default.htm.
Compounds with GIPRCNT values below 10 were considered active. Activity score was based on GIPRCNT using the following formula: […]
Score is 0 for GIPRCNT values of 100 or above, 50 for GIPRCNT values of 0, and 100 for GIPRCNT values of -100.

Structure (SMILES)	growth
CS(=O)(=O)OCC(COS(C)(=O)=O)C(c1ccccc1)c1ccccc1	95.9%
CN(C)C(=O)Nc1nc2cc(Cl)c(Cl)cc2[nH]1	1.15% (active)
CCCCCCCCCCCCCCCCNc1ccccc1	101%
O=S(=O)(O)c1ccc(F)cc1	99%
Cc1cc(NC(=O)c2cccc(C(F)(F)F)c2)ccc1-n1ccc2c(NC(=O)c3ccccc3)nccc21	83.5%
Fc1cccc(F)c1C#Cc1ccc2cccnc2c1	74.6%
OC(COc1ccccc1Cl)CN1CCN(c2ccc(Cl)cc2)CC1 (stereo not given)	96.4%
c1ccc(OCC[P+](c2ccccc2)(c2ccccc2)c2ccccc2)cc1	15.6%
CC(C(=O)O)N1C(N)=NNC1c1ccccc1O (stereo not given)	87.4%
O=C(c1cc(-c2ccc(Cl)cc2)nc2ccccc12)N1N=C(c2ccccc2)CC1c1cc(-c2ccccc2)nn1-c1ccccc1 (stereo not given)	68.1%
CSc1nc(N)nc2c1ncn2C	92.1%
CCCCN(CCCC)c1ccc(C(=N)c2ccc(N(C)C)cc2)cc1	-100% (active)
CCOc1ccc(NC(=O)Nc2cc(C(C)C)ccc2C)cc1	36.3%
COc1cc(-c2nc3ccccc3s2)ccc1OCc1nc2n(n1)S(=O)(=O)c1ccccc1N2c1ccccc1	99.5%
COc1cc(CN(c2ccc(Cl)cc2)C2OC(=O)c3ccccc32)cc(OC)c1OC (stereo not given)	28%
COc1ccc2c(c1)C(=O)/C(=C/c1ccc(OCC(=O)c3ccc(Cl)cc3)cc1)O2	30.1%
N#CC1=C(N)Oc2c(ccc3ccccc23)C1c1cc(=O)oc2ccc(Cl)cc12 (stereo not given)	12.7%
C=C1C(=O)O[C@H]2[C@H]1CC/C(COC(=O)n1ccnc1C)=C\CC[C@@]1(C)O[C@@H]21	89%
O=C(Cn1c2ccccc2c2ccncc21)N/N=C/c1c[nH]c2ccccc12	4.33% (active)
OC[C@@H](O)C(O[C@@H]1O[C@H](CO)[C@H](O)[C@H](O)[C@H]1O)[C@H](O)[C@@H](O)CO (stereo not given in full)	113%

Structure (SMILES)	growth
Cc1cn(C2CC(F)C(CO)O2)c(=O)[nH]c1=O (stereo not given)	95.6%
CC(C)[C@@H]1NC(=O)[C@]2(C)CSC(=N2)c2ccnc(c2)CNC(=O)C[C@@H](/C=C/CCS)OC1=O	-39.2% (active)
Nc1nccc2c1ccn2-c1cccc(NC(=O)c2ccc(N3CCOCC3)c(C(F)(F)F)c2)c1	7.23% (active)
CCOc1ccc(NC2=C(Cl)C(=O)c3ccccc3C2=O)cc1	80.6%
CCCCCCCCCCCCCCCCCCNCc1ccc(Cl)cc1	-74.5% (active)
CC[C@@]1(O)C(=O)OCc2c1cc1n(c2=O)Cc2c-1nc1ccccc1c2/C=N/OC(C)(C)C	3.24% (active)
OCc1cn(-c2ccc(Cl)cc2)nc1-c1ccc(O)cc1	96.9%
CCOC(=O)C1=C(N)Oc2cc(OC)ccc2C1c1ccc(F)c(F)c1 (stereo not given)	31.8%
NCC(=O)NS(=O)(=O)OC[C@H]1O[C@@H](n2cnc3c(N)ncnc32)[C@H](O)[C@@H]1O	6.57% (active)
CN[C@@H](CCCNC(N)=NC/C=C(/C)CCC=C(C)C)C(=O)N(C)[C@@H](CCCNC(N)=NCC=C(C)C)C(=O)N[C@H](C)[C@H](OS(=O)(=O)O)c1ccc(OS(=O)(=O)O)c(COS(=O)(=O)O)c1	101%
O=S1(=O)N(CCNc2nccc(-c3c(-c4cccc(O)c4)nc4sccn34)n2)CCN1Cc1ccccc1	45.9%
CCC1S/C(=N\N=C(/C)c2cc3ccccc3o2)N(c2ccccc2)C1=O (stereo not given)	80.8%
Nc1ccc(S(=O)(=O)Nc2ccnn2-c2ccccc2)cc1	109%
CC(/C=C/C=C(\C)[C@H](O)[C@H](C)C(=O)O[C@H]1C[C@H](C)C=C2C=C[C@@]3(C)O[C@@H](O)CC(=O)[C@]3(C)[C@H]21)=C\C=C\C(=O)O	2.2% (active)
CCOC(=O)C1CN(Cc2ccccc2)C(=O)C1=O (stereo not given)	92.9%
Nc1ncnc2c1c(-c1ccc(Oc3ccccc3)cc1)nn2C[C@@H]1SSC[C@H]1O	46.4%
COc1cc(/C=C/C(=O)c2ccc(Oc3ncnc4ccccc34)cc2)cc(OC)c1OC	52.8%
CCN(CC)CCC(C(=O)O)(c1ccccc1)c1ccccc1	90.9%
O=C(Cn1c2ccccc2c2ccncc21)N/N=C/c1cc(O)c(O)c(O)c1	101%
O=C1CN(CCN2CC(=O)NC(=O)C2)CC(=O)N1	93.6%
